{
  "source": "the supplement of paper PMC7335073",
  "note": "In all, about 4,100 sequences were measured (“relative CpG methylation activity (normalised to average over all NNNCGNNN flanks)”: median about 0.87, highest 2% from about 2.4 on). This excerpt belongs to a sample that is enriched for the highest values.",
  "data": [
    {"target": "DNMT3A catalytic domain (mouse) (UniProt O88508)", "assay": "relative CpG methylation activity (normalised to average over all NNNCGNNN flanks) (relative (1 = mean)); higher = more methylation of the central CpG", "settings": "system: in vitro, murine catalytic domain; CpG state: hemimethylated substrate pool; residues: 608-908", "protocol": "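Deep enzymology: a pool of dsDNA substrates with a central CpG flanked by 10 random nucleotides on each side was methylated by the murine DNMT3A or DNMT3B catalytic domain (0.8 mM SAM, 37 °C, 60 min). Methylation was then read out by hairpin ligation, bisulfite conversion and NGS. Values are the average methylation of each NNNCGNNN context (±3 flanks; the outer flanks are random and averaged over), normalised to the overall mean, so 1 = average activity.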", "values": [
      {"sequence": "TGCCGCCG", "relative CpG methylation activity": 1.03},
      {"sequence": "TCGCGTAG", "relative CpG methylation activity": 0.412},
      {"sequence": "CTCCGTCT", "relative CpG methylation activity": 1.84},
      {"sequence": "CTGCGCCG", "relative CpG methylation activity": 1.93},
      {"sequence": "GTACGCCT", "relative CpG methylation activity": 2.41},
      {"sequence": "CCACGTCA", "relative CpG methylation activity": 1.71},
      {"sequence": "GTCCGATC", "relative CpG methylation activity": 2.18},
      {"sequence": "CCACGCCT", "relative CpG methylation activity": 2.24},
      {"sequence": "AACCGCCC", "relative CpG methylation activity": 1.78},
      {"sequence": "TTACGCCT", "relative CpG methylation activity": 2.38},
      {"sequence": "GTCCGCTA", "relative CpG methylation activity": 1.9},
      {"sequence": "CTACGCTG", "relative CpG methylation activity": 1.75},
      {"sequence": "TTGCGTCT", "relative CpG methylation activity": 1.67},
      {"sequence": "GTGCGCCT", "relative CpG methylation activity": 2.43},
      {"sequence": "ATACGTCC", "relative CpG methylation activity": 2.56},
      {"sequence": "TTGCGCCA", "relative CpG methylation activity": 1.75},
      {"sequence": "GCTCGGAA", "relative CpG methylation activity": 0.694},
      {"sequence": "ATACGCGT", "relative CpG methylation activity": 1.9},
      {"sequence": "AACCGACT", "relative CpG methylation activity": 0.927},
      {"sequence": "CCACGCTA", "relative CpG methylation activity": 1.53},
      {"sequence": "CCTCGCCC", "relative CpG methylation activity": 2.6},
      {"sequence": "GCACGATT", "relative CpG methylation activity": 1.02},
      {"sequence": "AGACGGTC", "relative CpG methylation activity": 1.15},
      {"sequence": "CTACGCTA", "relative CpG methylation activity": 2.5},
      {"sequence": "GTACGCCG", "relative CpG methylation activity": 1.9},
      {"sequence": "TTCCGCAT", "relative CpG methylation activity": 1.78},
      {"sequence": "ACACGCCA", "relative CpG methylation activity": 2.02},
      {"sequence": "GGTCGTCT", "relative CpG methylation activity": 0.726},
      {"sequence": "GCACGCCT", "relative CpG methylation activity": 2.25},
      {"sequence": "CTACGCCT", "relative CpG methylation activity": 2.79},
      {"sequence": "ATACGTGA", "relative CpG methylation activity": 1.2},
      {"sequence": "CGGCGGAT", "relative CpG methylation activity": 0.495},
      {"sequence": "CCGCGGGT", "relative CpG methylation activity": 1.11},
      {"sequence": "GTGCGACC", "relative CpG methylation activity": 1.61},
      {"sequence": "TTCCGCTC", "relative CpG methylation activity": 2.73},
      {"sequence": "TTCCGTCC", "relative CpG methylation activity": 2.26},
      {"sequence": "GGCCGCCC", "relative CpG methylation activity": 1.79},
      {"sequence": "AGGCGTTA", "relative CpG methylation activity": 0.256},
      {"sequence": "ATACGCGC", "relative CpG methylation activity": 1.93},
      {"sequence": "CCTCGCCA", "relative CpG methylation activity": 1.67},
      {"sequence": "TGCCGCTT", "relative CpG methylation activity": 1.45},
      {"sequence": "TTACGAGC", "relative CpG methylation activity": 2.12},
      {"sequence": "TTGCGCCT", "relative CpG methylation activity": 2.1},
      {"sequence": "CGACGCCT", "relative CpG methylation activity": 1.29},
      {"sequence": "AGACGCTC", "relative CpG methylation activity": 1.49},
      {"sequence": "GTTCGCTC", "relative CpG methylation activity": 2.37},
      {"sequence": "ATACGCTG", "relative CpG methylation activity": 2.12},
      {"sequence": "TTACGCGA", "relative CpG methylation activity": 1.73},
      {"sequence": "CGGCGTTT", "relative CpG methylation activity": 0.165},
      {"sequence": "GCACGCCC", "relative CpG methylation activity": 2.31},
      {"sequence": "ACCCGCCT", "relative CpG methylation activity": 2.44},
      {"sequence": "ACACGCCC", "relative CpG methylation activity": 2.4},
      {"sequence": "GTTCGCAT", "relative CpG methylation activity": 1.26},
      {"sequence": "CGACGCTC", "relative CpG methylation activity": 1.38},
      {"sequence": "ATGCGGCC", "relative CpG methylation activity": 1.64},
      {"sequence": "GACCGTCG", "relative CpG methylation activity": 1.29},
      {"sequence": "CTGCGCCT", "relative CpG methylation activity": 1.81},
      {"sequence": "TATCGAGC", "relative CpG methylation activity": 0.705}
    ]}
  ]
}
